# Laboratory results published in PubChem BioAssay (NCATS).
# “And” between values parts separate entries of the source, which are not always exact repeats. Identical values can stand only once. Results filed as inconclusive are left out. Where a structure was tested more than once in an assay, its records may differ in their call. The source made the active and inactive calls. The call rests on the fitted dose curve; in most records, active means well fitted curve in the direction sought with a large enough effect; inconclusive means small, poorly fitted or top-dose-only effect, or another doubt; inactive means no such curve, though single readings can be large; an effect the other way counts as inactive or inconclusive. Square brackets hold non-standard residues; d marks the D form. Peptide text beside a SMILES is read from it. * marks the point of attachment. Nva = CCC[C@H](N)C(=O)O; Cbz = O=C(OCc1ccccc1)*
# Assays:
# [1] = Viability qHTS for spleen associated tyrosine kinase inhibitor (SYKi) naive MV4-11 cells (AID 1963823); further: nearly all actives have a fitted effect of over 40% in size
# Procedure, shortened: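 qHTS, SYK inhibitor-naive MV4-11; 500 cells/well; 72 hr compound exposure, 37 C; CellTiter-Glo added, 10 min RT; luminescence read.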
# [2] = Viability qHTS for spleen associated tyrosine kinase inhibitor (SYKi) drug resistant MV4-11 cells (AID 1963824); further: nearly all actives have a fitted effect of over 35% in size
# Procedure, shortened: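 SYK-inhibitor-resistant MV4-11 AML cells were seeded at 500 per well onto compound and cultured 72 hours (37 °C, 5% CO2). CellTiter-Glo was then added, and after 10 min at room temperature, luminescence gave viability.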
# [3] = Quantitative highthroughput screen to assess conditional lethalithy of NOMO1 cells grown in RPMI1640 with untreated serum (RPMI+s) (AID 1963876); further: nearly all actives have a fitted effect of over 35% in size;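 on Viability: 100% = DMSO wells and 0% = empty wells without cells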
# Procedure, shortened: (§1)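 Each medium arm—HPLM with 10% dialyzed FBS, or RPMI1640 with 5 mM glucose and 10% untreated or dialyzed FBS—was screened against an 11-point, 3-fold compound titration for 48 h at 37 °C, with CellTiter-Glo luminescence as endpoint.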
# [4] = Quantitative highthroughput screen to assess conditional lethalithy of NOMO1 cells grown in RPMI1640 with dialyzed fetal bovine serum (RPMI+ds) (AID 1963877); further: nearly all actives have a fitted effect of over 30% in size;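 on Viability: series mostly up to about 46 µM; 100% = DMSO control wells and 0% = empty wells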
# Procedure, shortened: as §1
# [5] = Quantitative highthroughput screen to assess conditional lethalithy of P12 Ichikawa cells grown in Human Plasma-Like Medium with dialyzed fetal bovine serum (HPLM+ds) (AID 1963879); settings: Potency: viability; further: nearly all actives have a fitted effect of over 35% in size; on Viability: series mostly up to about 46 µM
# Procedure, shortened: as §1
# [6] = Quantitative highthroughput screen to assess conditional lethalithy of P12 Ichikawa cells grown in RPMI1640 with untreated serum (RPMI+s) (AID 1963881); settings: Potency: viability; further: nearly all actives have a fitted effect of over 35% in size;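 on Viability: series mostly up to about 46 µM; 100% = DMSO wells and 0% = empty wells without cells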
# Procedure, shortened: as §1
# [7] = Cellular viability qHTS for adrenocortical cancer (ACC) cell line SW-13 (AID 1963989); settings: SW-13 ACC cells viability, CellTiter-Glo, 48 h; activity (max response): stronger effect = lower value; further: nearly all actives have a fitted effect of over 65% in size;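 on activity (max response): cells grown in serum-free medium with ITS supplement; on the % scale 0 is the no-effect control and ±100 the full control effect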
# Procedure, shortened: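 Viability was read as CellTiter-Glo luminescence after 48 h compound treatment (up to 46 uM final) of SW-13 cells grown serum-free; titration curves were fit with a four-parameter logistic model to give IC50 and efficacy.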
# [8] = Cellular viability qHTS for adrenocortical cancer (ACC) cell line NCI-H295R (AID 1963990); further: nearly all actives have a fitted effect of over 60% in size
# Procedure, shortened: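 CellTiter-Glo ATP luminescence, read 48 h after compound addition, measured viability of NCI-H295R adrenocortical cells grown serum-free with ITS. Final concentrations spanned up to 46 uM. Data normalized to DMSO and doxorubicin, fitted for IC50 and maximal response.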
# [9] = Quantitative highthroughput screen to assess conditional lethalithy of P12 Ichikawa cells grown in RPMI1640 with dialyzed fetal bovine serum (RPMI+ds) (AID 1963880); settings: Potency: P12-Ichikawa viability; further: nearly all actives have a fitted effect of over 35% in size;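 on Viability: 100% = DMSO wells and 0% = empty wells on each plate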
# Procedure, shortened: as §1
# [10] = Quantitative highthroughput screen to assess conditional lethalithy of SEM cells grown in Human Plasma-Like Medium with dialyzed fetal bovine serum (HPLM+ds) (AID 1963882); further: nearly all actives have a fitted effect of over 35% in size; on Viability: series mostly up to about 46 µM
# Procedure, shortened: as §1
# [11] = Quantitative highthroughput screen to assess conditional lethalithy of SEM cells grown in RPMI1640 with unreated serum (RPMI+s) (AID 1963883); further: nearly all actives have a fitted effect of over 35% in size;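 on Viability: 100% = DMSO wells and 0% = empty wells without cells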
# Procedure, shortened: as §1
# [12] = Quantitative highthroughput screen to assess conditional lethalithy of SEM cells grown in RPMI1640 with dialyzed fetal bovine serum (RPMI+ds) (AID 1963884); further: nearly all actives have a fitted effect of over 35% in size;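 on Viability: series mostly up to about 46 µM; 100% = DMSO control wells and 0% = empty wells without cells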
# Procedure, shortened: as §1
# [13] = Quantitative highthroughput screen to assess conditional lethalithy of NOMO1 cells grown in Human Plasma-Like Medium with dialyzed fetal bovine serum (HPLM+ds) (AID 1963878); further: nearly all actives have a fitted effect of over 35% in size;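 on Viability: 100% = DMSO wells and 0% = empty wells on each plate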
# Procedure, shortened: as §1
# Potency means the concentration at half of the fitted maximal effect.
SMILES,Potency [1],Potency [2],Potency [3],Potency [4],Potency [5],Potency [6],activity (max response) [7],Potency [8],Potency [9],Potency [10],Potency [11],Potency [12],Potency [13],Potency [7]
CCOC(=O)c1ccc(OC(=O)CCCCCN=C(N)N)cc1,inactive,inactive,3.32 µM (active),3.32 µM (active),1.87 µM (active),7.43 µM (active),3.73% (inactive),inactive,,,,,,
C=C1C(=O)OC(CCCCCCCC)C1C(=O)O (stereo not drawn),inactive,inactive,inactive,inactive,,inactive,-7.15% (inactive),inactive,inactive,inactive,inactive,inactive,,
CCN(c1ccccc1)c1cc(NC)[n+](C)c(C)n1,18.6 µM (active),18.6 µM (active),inactive,,inactive,inactive,-0.574% (inactive),inactive,inactive,inactive,inactive,inactive,inactive,
O=c1cc(N2CCOCC2)oc2c(-c3ccccc3)cccc12,5.9 µM (active),inactive and 9.34 µM (active),inactive,inactive,,inactive,,inactive,inactive,,inactive,,,
O=C(O)CCNc1cc(N2CCc3ccccc3CC2)nc(-c2ccccn2)n1,inactive,inactive,inactive,inactive,inactive,,0.209% (inactive),inactive,,inactive,inactive,,,
CCCCCCNC(=O)n1cc(F)c(=O)[nH]c1=O,1.05 µM (active),0.934 µM (active),inactive,9.35 µM (active),,,8.7% (inactive) and -4.78% (inactive),inactive,,,16.6 µM (active),,,
NC(=O)c1cccc2[nH]c(-c3ccc([C@H]4CCCN4)cc3F)nc12,20.6 µM (active),16.6 µM (active),inactive,18.7 µM (active),,,-3% (inactive),8.91 µM (active),,,3.72 µM (active),2.64 µM (active),,
COc1ccc2c(c1)c(C1=C(c3c[nH]c4ccccc34)C(=O)NC1=O)cn2CCCN(C)C,0.148 µM (active),0.332 µM (active),inactive,inactive,inactive,inactive,,,,,,,,15.8 µM (active)
Oc1ccc(OCc2ccccc2)cc1,5.9 µM (active),inactive and 8.33 µM (active),inactive,18.7 µM (active),7.43 µM (active),3.72 µM (active),12.2% (inactive),inactive,,,,,,
CC(=O)Nc1ccc([C@H](C)C(=O)Nc2ncc(C(C)C)s2)cc1,1.66 µM (active),4.61 µM (active),4.69 µM (active),,11.8 µM (active),11.8 µM (active),,,10.5 µM (active),6.62 µM (active),7.43 µM (active),7.43 µM (active),7.43 µM (active),1.26 µM (active)
CCn1c(-c2nonc2N)nc2cnc(Oc3cccc(NC(=O)c4ccc(OCCN5CCOCC5)cc4)c3)cc21,517 nM (active) and 934 nM (active),3.66 µM (active) and 5.25 µM (active),5.9 µM (active),1.18 µM (active),9.35 µM (active),,,,,13.2 µM (active),,,,
CCC[C@@H](C=O)NC(=O)[C@H](CC(C)C)NC(=O)[C@H](CC(C)C)NC(=O)OCc1ccccc1 (Cbz-Leu-Leu-[Nva]-aldehyde),0.742 µM (active),0.934 µM (active),1.32 µM (active),,3.32 µM (active),2.64 µM (active),,,3.32 µM (active),2.35 µM (active),0.526 µM (active),1.48 µM (active),1.87 µM (active),2 µM (active)
O=C1NC(=O)C(c2cnc3ccccn23)=C1c1cn2c3c(cc(F)cc13)CN(C(=O)N1CCCCC1)CC2,231 nM (active) and 833 nM (active),51.7 nM (active) and 372 nM (active),inactive,inactive,,0.166 µM (active),,25.1 µM (active),5.88 µM (active),0.0209 µM (active),0.0186 µM (active),0.0166 µM (active),,
CC(C)=CC[C@@H](O)C1=CC(=O)c2c(O)ccc(O)c2C1=O,5.25 µM (active),2.63 µM (active),1.66 µM (active),2.09 µM (active),,10.5 µM (active),,,13.2 µM (active),inactive,,,,
CC[C@H](C)n1cc(C)c2c(C(=O)NCc3c(C)cc(C)[nH]c3=O)cc(-c3ccc(N4CCNCC4)nc3)cc21,7.42 µM (active),10.5 µM (active),inactive,,inactive,inactive,,28.2 µM (active),inactive,inactive,inactive,inactive,,
